Experimental findings from PubChem BioAssay AID651747 (Johns Hopkins Ion Channel Center, 2012) are described below.

The structures appear in SMILES notation. Out of some 2,400 compounds screened, about 950 (40%) were called active.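 How the source made its calls: active means thallium flux ratio, averaged over three wells, more than 5 SD below the buffer control mean; inactive means the rest.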 A selection follows.

A short description of this assay: nonspecific thallium influx blockers, KCNK3-free cells – cell-based, non-induced KCNK3 line, FluxOR thallium, triplicate, counter-screen for KCNK3 inhibitor project, primary screen (AID 651747).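 Further: host cells are CHO cells without KCNK3 induction.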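 On thallium flux ratio (lower = more inhibition): ratio is peak minus trough fluorescence over baseline then normalized to buffer controls.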 To be noted: non-induced KCNK3 parental cells, at 10 µM; outcome: FluxOR thallium flux; thallium flux ratio (lower = more inhibition): stronger effect = lower value. (A counterscreen serves to expose hits that act by an unwanted route or on another target.)
Turning to `O=C(Nn1c(SCc2ccc([N+](=O)[O-])cc2)nc2ccccc2c1=O)c1ccc(F)cc1`, the thallium flux ratio (lower = more inhibition) is 0.136 (active).

For `CC(C)c1ccccc1OCC(O)CN(CC(O)COc1cccc2ccccc12)C(C)C` (stereo not drawn), the thallium flux ratio (lower = more inhibition) entry is “inactive”.

Consider `FC(F)(F)c1cc(-c2ccco2)nc(NCc2ccc(Cl)cc2)n1`, for which the thallium flux ratio (lower = more inhibition) was 0.148 (active).

Take `COc1ccccc1N1CCN(/N=C\C(Br)=C\c2ccccc2)CC1`: the thallium flux ratio (lower = more inhibition) entry is “inactive”.

Turning to `CN1CCc2ccccc2C1Cc1ccccc1NC(=O)c1sc2ccccc2c1Cl` (stereo not drawn), the thallium flux ratio (lower = more inhibition) was 0.143 (active).

For the molecule `COc1ccc(-c2nc(CCNC(=O)c3ccc(Br)o3)cs2)cc1`, the thallium flux ratio (lower = more inhibition) entry is “inactive”.

With `Oc1ccc(/C=N/Nc2nc(-c3ccccc3F)nc3ccccc23)c(O)c1`, the thallium flux ratio (lower = more inhibition) was 0.143 (active).

In the case of `O=C(N/N=C/c1cccc(OCc2ccccc2)c1)c1ccc(Br)o1`, the thallium flux ratio (lower = more inhibition) entry was “inactive”.

On to `CC(=O)c1ccccc1OCc1ccc(C(=O)c2ccccc2)cc1`, for which the thallium flux ratio (lower = more inhibition) is 0.103 (active).

For `CCCCCCCCCCCCN1C(=O)CSC1c1cccnc1` (stereo not drawn), the thallium flux ratio (lower = more inhibition) is 0.148 (active).

On to `CCN(CC)CCN(C(=O)c1cc(Cl)sc1Cl)c1nc2cc3c(cc2s1)OCO3`, for which the thallium flux ratio (lower = more inhibition) was 0.143 (active).

For the molecule `Cc1cc(C)c(C#N)c(SCc2ccc3c(c2)OCO3)n1`, the thallium flux ratio (lower = more inhibition) was 0.115 (active).

Consider `O=C(Nc1ccccc1N1CCCC1)c1ccc2ccccc2c1`, for which the thallium flux ratio (lower = more inhibition) was 0.131 (active).

Turning to `CC(Sc1nc2ccccc2c(=O)n1Cc1ccco1)C(=O)c1ccccc1` (stereo not drawn), the thallium flux ratio (lower = more inhibition) entry is “inactive”.

As for `Cc1ccc(NC(=S)N2CCCC(c3ccccc3)=N2)cc1`, the thallium flux ratio (lower = more inhibition) result was “inactive”.

With `Cc1cc(NC(=O)Nc2ccc(Cl)cc2)n(-c2ccccc2)n1`, the thallium flux ratio (lower = more inhibition) entry is “inactive”.

For the molecule `FC(F)(F)c1cccc(NC(=S)Nc2cccc(Cl)c2)c1`, the thallium flux ratio (lower = more inhibition) was 0.128 (active).

Consider `O=C1c2ccccc2C2=Nc3ccccc3SC(c3ccccc3F)C12` (stereo not drawn), for which the thallium flux ratio (lower = more inhibition) was 0.125 (active).

`COc1cc(C(=O)Nc2oc(-c3ccccc3)c(-c3ccccc3)c2C#N)cc(OC)c1OC`: the thallium flux ratio (lower = more inhibition) result was “inactive”.

With `COc1ccc(CCNC(=O)c2ccccc2OCc2ccccc2)cc1`, the thallium flux ratio (lower = more inhibition) was 0.153 (active).

Turning to `S=C(Nc1cccc(Br)c1)N1CCn2cccc2C1c1cccnc1` (stereo not drawn), the thallium flux ratio (lower = more inhibition) entry is “inactive”.

As for `CCCCCCCCCCOC(=O)Cn1c(COc2cccc(OC)c2)[n+](C)c2ccccc21`, the thallium flux ratio (lower = more inhibition) result is “inactive”.

Consider `Cc1nc(N2CCOCC2)c2c(C)c(C(=O)Nc3ccc(C(F)(F)F)cc3)sc2n1`, for which the thallium flux ratio (lower = more inhibition) was 0.152 (active).

For `COc1cccc(COc2ccc(N(C)S(=O)(=O)c3ccccc3)cc2)c1`, the thallium flux ratio (lower = more inhibition) is 0.109 (active).

On to `CCCc1cc(C(=O)N2CCCC(CO)(CCCc3ccccc3)C2)n(C)n1` (stereo not drawn), for which the thallium flux ratio (lower = more inhibition) is 0.152 (active).

With `O=C(CC1NCCc2ccccc21)Nc1cccc(Cl)c1` (stereo not drawn), the thallium flux ratio (lower = more inhibition) result is “inactive”.

For the molecule `CC(=O)N1CCCc2cc(S(=O)(=O)N3CCCC(C(=O)N4CCN(c5cccc(Cl)c5)CC4)C3)ccc21` (stereo not drawn), the thallium flux ratio (lower = more inhibition) entry was “inactive”.

Turning to `CCC(C)(C)n1nnnc1C(c1cccs1)N1CCN(c2nc3ccccc3s2)CC1` (stereo not drawn), the thallium flux ratio (lower = more inhibition) was 0.156 (active).

Take `Cc1ccc(NC(=O)COC(=O)CNC(=O)c2ccc(Cl)cc2Cl)cc1S(=O)(=O)N1CCOCC1`: the thallium flux ratio (lower = more inhibition) entry was “inactive”.

As to `CC(Oc1cccc(NC(=O)c2cccs2)c1)C(=O)c1ccccc1` (stereo not drawn), the thallium flux ratio (lower = more inhibition) entry was “inactive”.

Turning to `Cc1nc(N2CCN(c3ccccn3)CC2)c2c(C)c(C(=O)Nc3ccc(F)cc3)sc2n1`, the thallium flux ratio (lower = more inhibition) result is “inactive”.

`CCCC(=O)Nc1ccc(Cl)c(NC(=O)c2ccc(Br)o2)c1`: the thallium flux ratio (lower = more inhibition) entry was “inactive”.

For the molecule `C=CCN(C(=O)c1cc(C)cc(C)c1)C1(C(=O)Nc2ccccc2)CCN(C(C)C)CC1`, the thallium flux ratio (lower = more inhibition) result was “inactive”.

Turning to `COC(=O)C1=C(C)N(C(C)c2ccccc2)C(=O)/C1=C\c1ccco1` (stereo not drawn), the thallium flux ratio (lower = more inhibition) is 0.158 (active).

In the case of `O=C(c1cc(-c2ccc(O)cc2)on1)N1CCCc2ccccc21`, the thallium flux ratio (lower = more inhibition) entry is “inactive”.

Consider `C=CCN(N=Nc1cccc([N+](=O)[O-])c1)c1cccc([N+](=O)[O-])c1`, for which the thallium flux ratio (lower = more inhibition) entry is “inactive”.

On to `COc1ccc(Nc2ncnc3sc(-c4ccccc4)cc23)c(OC)c1`, for which the thallium flux ratio (lower = more inhibition) is 0.124 (active).

`COc1ccc2c(c1)C(c1cccs1)=NNC(c1cccnc1)=N2`: the thallium flux ratio (lower = more inhibition) result was “inactive”.

With `O=C(NCCc1ccccc1)c1ccc2c(c1)N(Cc1ccccc1)CCS2`, the thallium flux ratio (lower = more inhibition) was 0.16 (active).

Regarding `O=C(CNCCC1=CCCCC1)Nc1ccccc1N1CCCCCC1`, the thallium flux ratio (lower = more inhibition) result is “inactive”.

`CC(C(=O)NCC1CCCCC1)N(C)Cc1cccc(Cl)c1` (stereo not drawn): the thallium flux ratio (lower = more inhibition) entry is “inactive”.

With `CCc1cc(C(c2ccccc2OC)N2CCOCC2)c(NC(=O)c2ccccc2)s1` (stereo not drawn), the thallium flux ratio (lower = more inhibition) entry was “inactive”.

On to `COC(=O)c1ccc(COC(=O)C2CCN(S(=O)(=O)c3c(Cl)cccc3Cl)CC2)o1`, for which the thallium flux ratio (lower = more inhibition) entry is “inactive”.

As to `Cc1c(C(=O)N2CCCc3ccccc32)sc2nc(-c3ccccc3)cn12`, the thallium flux ratio (lower = more inhibition) entry is “inactive”.

For the molecule `CC(NCc1cccs1)C(=O)Nc1cc(Cl)cc(Cl)c1` (stereo not drawn), the thallium flux ratio (lower = more inhibition) entry is “inactive”.

As for `CN(CCC(=O)Nc1cc(S(=O)(=O)N(C)C)ccc1Cl)CC(=O)Nc1ccc(F)cc1`, the thallium flux ratio (lower = more inhibition) was 0.159 (active).

As to `COc1ccc(CN(C)C(=O)c2cc(-c3ccc(C)cc3C)nc3ccccc23)c(OC)c1OC`, the thallium flux ratio (lower = more inhibition) was 0.111 (active).

With `Cc1ccc(S(=O)(=O)NCc2cn3ccsc3n2)c(C)c1`, the thallium flux ratio (lower = more inhibition) entry is “inactive”.

`COc1cccc(C(=O)NCCSc2ccc(Br)cc2)c1`: the thallium flux ratio (lower = more inhibition) entry is “inactive”.

As to `Cc1nc(N2CCN(c3ccccn3)CC2)c2c(C)c(C(=O)Nc3ccc(F)c(Cl)c3)sc2n1`, the thallium flux ratio (lower = more inhibition) entry was “inactive”.

Consider `Cc1cccc(NC(=O)c2sc3nc4c(c(-c5ccco5)c3c2N)CCC4)c1`, for which the thallium flux ratio (lower = more inhibition) result was “inactive”.

`Cc1cccc2cc(CN(Cc3nnnn3Cc3ccccc3)C3CCCC3)c(=O)[nH]c12`: the thallium flux ratio (lower = more inhibition) was 0.139 (active).

Turning to `N#Cc1nc(Cc2cccc3ccccc23)oc1NCc1ccc2c(c1)OCO2`, the thallium flux ratio (lower = more inhibition) was 0.152 (active).

`COc1cccc(NC(=S)N(CCc2c(C)[nH]c3ccccc23)Cc2ccco2)c1`: the thallium flux ratio (lower = more inhibition) is 0.153 (active).

For the molecule `C=CCSc1nnc(N2C(=O)C(O)=C(C(=O)c3ccco3)C2c2ccc(F)cc2)s1` (stereo not drawn), the thallium flux ratio (lower = more inhibition) is 0.101 (active).

As to `Cc1cccc(C(=O)Nc2ccccc2N2CCN(c3ccc(F)cc3)CC2)c1`, the thallium flux ratio (lower = more inhibition) was 0.151 (active).

For the molecule `COc1cc(/C=C(\C#N)c2nc3ccccc3[nH]2)ccc1O`, the thallium flux ratio (lower = more inhibition) was 0.0933 (active).

Turning to `C=CCc1cc(S(=O)(=O)c2ccc(O)c(CC=C)c2)ccc1O`, the thallium flux ratio (lower = more inhibition) is 0.155 (active).
